This passage reports Percent Effect results from ChEMBL document CHEMBL3988442, “University of Dundee, Small-Polar-MMV Screening Library” (2021).

Molecules are shown by their SMILES. About 300 (0.45%) of roughly 67,000 compounds showed an effect of 50% or more. What follows is part of a selection rich in strong results, with near analogues and random picks from the rest.

Polyketide synthase Pks13 (Mycobacterium tuberculosis (strain ATCC 25618 / H37Rv)), sequence (I6X8D2 whole entry): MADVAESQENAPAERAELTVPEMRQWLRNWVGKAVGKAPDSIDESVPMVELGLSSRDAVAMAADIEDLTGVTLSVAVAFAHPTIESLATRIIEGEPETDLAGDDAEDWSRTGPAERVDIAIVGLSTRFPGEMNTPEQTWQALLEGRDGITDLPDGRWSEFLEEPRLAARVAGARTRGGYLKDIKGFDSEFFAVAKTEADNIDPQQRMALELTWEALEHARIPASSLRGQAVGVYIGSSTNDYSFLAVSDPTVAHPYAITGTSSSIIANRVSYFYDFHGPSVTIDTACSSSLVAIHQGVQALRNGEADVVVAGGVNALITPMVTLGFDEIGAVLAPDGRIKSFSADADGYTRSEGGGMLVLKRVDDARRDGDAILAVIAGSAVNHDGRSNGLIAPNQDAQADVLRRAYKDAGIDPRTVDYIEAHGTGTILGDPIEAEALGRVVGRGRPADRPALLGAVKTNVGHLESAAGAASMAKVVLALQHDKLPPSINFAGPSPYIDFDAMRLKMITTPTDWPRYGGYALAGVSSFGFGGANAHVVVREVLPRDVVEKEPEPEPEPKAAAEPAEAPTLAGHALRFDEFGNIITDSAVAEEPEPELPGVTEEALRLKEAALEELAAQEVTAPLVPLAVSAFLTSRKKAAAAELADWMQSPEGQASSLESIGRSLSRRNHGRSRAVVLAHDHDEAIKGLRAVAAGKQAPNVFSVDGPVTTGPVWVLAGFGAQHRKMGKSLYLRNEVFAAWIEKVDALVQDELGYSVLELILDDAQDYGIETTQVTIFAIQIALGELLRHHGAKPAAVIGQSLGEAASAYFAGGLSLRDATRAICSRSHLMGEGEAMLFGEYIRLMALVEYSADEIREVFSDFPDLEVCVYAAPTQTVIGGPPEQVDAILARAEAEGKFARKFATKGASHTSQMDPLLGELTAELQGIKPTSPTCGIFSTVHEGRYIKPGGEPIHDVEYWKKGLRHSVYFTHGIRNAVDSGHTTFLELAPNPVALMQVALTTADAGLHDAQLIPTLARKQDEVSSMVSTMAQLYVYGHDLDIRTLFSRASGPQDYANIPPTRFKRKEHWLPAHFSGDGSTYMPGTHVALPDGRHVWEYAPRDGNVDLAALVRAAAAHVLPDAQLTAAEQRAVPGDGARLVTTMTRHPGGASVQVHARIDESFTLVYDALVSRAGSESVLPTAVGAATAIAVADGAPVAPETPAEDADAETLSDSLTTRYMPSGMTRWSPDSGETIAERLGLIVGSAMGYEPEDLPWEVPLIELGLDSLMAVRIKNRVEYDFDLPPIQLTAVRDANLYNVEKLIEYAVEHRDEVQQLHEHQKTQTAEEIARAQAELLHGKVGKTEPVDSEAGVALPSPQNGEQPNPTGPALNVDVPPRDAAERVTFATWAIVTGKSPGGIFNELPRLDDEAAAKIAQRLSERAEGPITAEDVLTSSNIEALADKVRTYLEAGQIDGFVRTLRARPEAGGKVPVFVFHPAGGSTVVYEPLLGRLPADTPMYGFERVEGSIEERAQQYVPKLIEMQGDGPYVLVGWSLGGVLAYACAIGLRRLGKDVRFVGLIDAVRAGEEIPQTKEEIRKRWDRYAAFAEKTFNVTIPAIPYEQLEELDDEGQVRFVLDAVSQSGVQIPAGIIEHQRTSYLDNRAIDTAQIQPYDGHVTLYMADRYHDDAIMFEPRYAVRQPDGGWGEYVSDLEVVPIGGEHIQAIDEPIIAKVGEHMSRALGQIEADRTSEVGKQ

The experiment has as its target Polyketide synthase Pks13 (Mycobacterium tuberculosis (strain ATCC 25618 / H37Rv)) (UniProt I6X8D2). As to the kind of experiment: Mycobacterium tuberculosis Polyketide synthase 13 Thioesterase (PKS13). On the set-up: scale not given: in the data most compounds retested in dose-response had high values. It counts as functional. The following applies: 30 µM.
With `COc1ccc(C(=O)N2CC[C@@H]3[C@H](CC2)N(C)CCS3(=O)=O)cc1`, the Percent Effect is -17.1%.
Under `CC(NC(=O)NC1CC1)c1nc(-c2ccccc2)cs1` (centres undefined) stands -2.19%; under `O=C(c1ncccn1)N1C[C@@H]2COC[C@]2(COCc2cccnc2)C1`, -13.2%.
The same measure for `Cc1ncc(CNCCO)c2cc(C(=O)c3ccc(Br)cc3)oc12`: -1.68%; for `Cn1ccc(C(=O)N2C[C@@H]3CN(CC4CC4)CCO[C@@H]3C2)n1`: -15.9%; for `CC1(C)Cc2ccccc2-c2nc(NCCCO)[nH]c(=O)c21`: 62.7%.
The same measure for `O=C(C1CC1)N1CCN(C(=O)C2CC(=O)N(c3ccccc3Br)C2)CC1` (centres undefined): -26.4%; for `CC(C)OCc1ncn2c1CN(Cc1cccs1)CCC2`: -19.5%; for `Cn1cnc2c1C(COCC1CCOCC1)CN(Cc1ccccn1)C2` (centres undefined): -19.7%.
Regarding `Cc1nc(CC(=O)NCCN2CCC(c3ccccc3C)C2)cs1` (centres undefined), the Percent Effect is 5.3%.
The same measure for `O=C(c1cnccn1)N1C[C@@H]2CC[C@H](C1)N(S(=O)(=O)c1cccnc1)C2`: 56.1%.
The same measure for `O=C(O)c1ccc2ccc(N3CCN(CC4CC4)CC3)n2c1`: 9.49%; for `CNC(=O)[C@H]1C[C@H]2OCC[C@H]2N(Cc2cccc3ccccc23)C1`: -14%.
Under `CNc1cncc(C2CCCN2c2cc(C)ncn2)n1` (centres undefined) stands 55%; under `CN(C)c1ccc(CNc2cncc(-n3cccn3)n2)cc1`, 27.6%.
Consider `CC/C=C(\C)CN1CCC(CNC(=O)c2ccnc(N)c2)C1` (centres undefined), for which the Percent Effect is -25.3%.
Under `CCn1c(Cn2cncn2)nnc1C1CCN(C[C@H]2[C@@H]3CNC[C@@H]32)CC1` stands -3.59%; under `Cn1cc(CN2C[C@@H]3COC[C@]3(CNC(=O)c3ccsc3)C2)cn1`, -27.4%; under `Cc1ccsc1CN1CC[C@H]2OCC[C@@]2(C(=O)N2CCCO2)C1`, -17.7%.
For `CC(C)N1Cc2cccc(NCC(=O)N(C)C)c2C1`, the Percent Effect worked out at -31.9%.
Under `O=C(c1ncccn1)N1C[C@H]2CCC[C@@]2(COCc2ccncc2)C1` stands -14.6%.
Under `CC(=O)NC[C@@]1(COc2cnccn2)C[C@@H](O)[C@@H](O)C1` stands -8.58%; under `COCCN1CCCC2(CCN(c3nccnc3N(C)C)C2)C1=O` (centres undefined), 60.4%; under `O=C(C[C@@H]1COC[C@H]2CN(C(=O)c3cccnc3)C[C@@H]12)N1CCOCC1`, -5.25%.
Under `Cn1cccc1-c1cc(C(=O)NCCCc2csc(N)n2)[nH]n1` stands 3.3%.
With `Cc1cccc(CN2C(=O)CC[C@@H]3[C@H]2CCN3Cc2nccn2C)n1`, the Percent Effect amounted to -58.5%.
Under `Cc1cc(CN2CC[C@@H]3[C@@H](CCC(=O)N3CCc3c[nH]cn3)C2)oc1C` stands -32.9%.
Under `Cc1nc2c(cc1C(=O)O)CCN(CC1CC1)CC2` stands -19.8%; under `CCOCCC(=O)N1CCc2cccc(S(=O)(=O)N3CCOCC3)c2C1`, 59.9%; under `CCNc1nc(-c2cccnc2)c(-c2ccnc(NS(C)(=O)=O)n2)s1`, 17.5%.
The same measure for `N#Cc1cccc(N2CCC(CO)(CCOc3ccccc3)CC2)n1`: 128%; for `CC(=O)N1CC[C@H]2N(C)CC[C@@]2(C(=O)Nc2cccnc2)CC1`: -11.6%.
As for `CC(CNS(=O)(=O)CCCC#N)c1ccsc1` (centres undefined), the Percent Effect was -31.9%.
The same measure for `O=C(c1ccco1)N1CCC(n2nc(-c3ccco3)ccc2=O)CC1`: 10.8%.
Under `O=C(c1ccco1)N1C[C@@H]2CCN(c3cccnc3)C[C@@H]2C1` stands 18.9%.
The same measure for `CCN1CCc2cc(C(=O)N(C)C)c(NCC3CC3)nc2CC1`: -12.5%; for `O=C(CC1CC1)N1C[C@H]2CN(CC3CC3)C(=O)[C@H]2C1`: -22.1%; for `O=C(c1ccc(-n2ccnc2)cc1)N1CCN(c2cnccn2)CC1`: 64.5%.
Turning to `CNCc1nc(-c2ccc3c(c2)OCO3)c[nH]1`, the Percent Effect is 0.694%.
Under `O=C(Nc1cnccn1)[C@H]1CO[C@H]2CCN(c3ncc(F)cn3)C[C@H]2C1` stands -40.3%.
The same measure for `O=C(NC1CCC1)[C@H]1C[C@@H]2CN(C(=O)Nc3ccc(F)cc3)C[C@H]1O2`: 5.75%; for `CCOCCC(=O)N1C[C@H]2CC[C@@H]1CN(c1ncccn1)C2`: -26.3%; for `COc1ccc(-c2cc(C[C@@H]3C[C@H](N(C)C)C3(C)C)no2)cc1`: 53.8%.
Under `Cc1nc(COC[C@@H]2CC[C@H]3[C@H](CCN3c3ncccn3)O2)cs1` stands -28.4%; under `CCn1cc(-c2cc(C(F)F)n3nc(CC(=O)O)nc3n2)cn1`, 62.5%; under `O=C(c1cscn1)N1C[C@@H](Oc2cccnc2)[C@H]2OCCC[C@H]21`, 29.5%.
On to `COc1ccc(NC(C)C(=O)N2CCCC2)cn1` (centres undefined), for which the Percent Effect amounted to 67.9%.
Under `CC(C)N1C(=O)CO[C@H]2CCN(C(=O)c3ccc4c(c3)CCC4)CC[C@@H]21` stands 13%.
Take `Cc1cnc(N2CCC3(CCN(CC4CC4)C3=O)CC2)nc1`: the Percent Effect was 71.3%.
As to `CCOC(=O)N1CCN(C(=O)C2CC(=O)N(c3ccccc3Br)C2)CC1` (centres undefined), the Percent Effect came out at 50.9%.
Under `Fc1ccc(CN2CCO[C@H]3[C@H](OCC4CC4)CC[C@@H]32)cc1` stands -2.1%; under `CC(C)c1n[nH]c(C(=O)Nc2ccccn2)c1Br`, -9.25%; under `Cn1ccnc1CN1CCN2C[C@H](Oc3cccc(F)c3)C[C@H]2C1`, 23.6%.
Under `CS(=O)(=O)NC[C@H]1OC[C@@H]2CN(Cc3cccnc3)CC[C@@H]21` stands 7.73%.
Regarding `O=C(CCc1cc(Cl)no1)N1CCC(c2cc3ncccc3cn2)CC1`, the Percent Effect came to 129%.
Under `CC(=O)NCCNC(=O)c1sc(-c2ccc(Cl)s2)nc1C` stands 33.9%.
Under `CSc1ccccc1CN1C[C@H]2C(=O)N(CC3CC3)C[C@@]2(C(=O)O)C1` stands -23%.
Under `Cn1nccc1CCC(=O)N1CCC(c2cnccn2)CC1` stands -6.75%; under `O=C1CC(c2ccco2)c2sc(C(=O)O)c(-c3ccccc3)c2N1` (centres undefined), 65.6%; under `CC(=O)N1N=C(c2ccco2)OC1C(=O)N(CC(C)C)CC(C)C` (centres undefined), -6.84%.
Turning to `CCNc1ncc(-c2cc(-c3ccn(C)c3)nc(N)c2C#N)cn1`, the Percent Effect is 5.42%.
The same measure for `C1CCN(CCO[C@@H]2CC[C@H]3[C@H]2OCCN3CC2CCOCC2)C1`: -4.73%; for `Cn1nccc1CCC(=O)N1CCOC(c2cnccn2)C1` (centres undefined): 4.28%; for `N#Cc1cc2c(=O)n(CC(O)C(F)(F)F)ccc2[nH]c1=O` (centres undefined): -25.1%.
For the molecule `O=C(N[C@@H]1CN(c2ncccn2)C[C@@H]2CCCO[C@@H]21)c1cnccn1`, the Percent Effect was -18%.
For the molecule `O=C(CCc1n[nH]c2c1CCCC2)N1C[C@@H]2CC[C@H](C1)N(CC1CC1)C2`, the Percent Effect was -15.4%.
With `Fc1cnc(N2C[C@@H](OCC3CCOCC3)[C@H]3OCCC[C@H]32)nc1`, the Percent Effect was found to be -17.1%.
Consider `CCc1nnc(Nc2cccc(C3CCN(C(=O)CNC)CC3)n2)s1`, for which the Percent Effect was -24.5%.
The same measure for `Cn1cc(CN2CC[C@@H]3[C@@H]2CCN3C(=O)Cc2cccc(F)c2)cn1`: -2.13%; for `CC(C)(O)CCc1cccc(C(=O)N[C@@H](CO)C(N)=O)c1`: 10.3%.
Under `Cc1ccc(Cl)cc1C(=O)N1CCC2(CC1)c1ccccc1[C@@H](N)[C@@H]2O` stands -27.1%.
The same measure for `O=C1CNc2ncnc(N3CCN(Cc4ccccc4)CC3)c2N1`: -2.51%.
Turning to `CCCc1ccc(C(=O)N2CCc3c(nc(C)nc3N(C)C)C2)cc1`, the Percent Effect worked out at 6.78%.
The same measure for `NC(=O)c1cc(-c2cccc(C(=O)O)c2)cs1`: -10.7%; for `O=c1[nH]c(NCCO)nc2c1C1(CCCC1)Cc1ccccc1-2`: 12.1%; for `COc1ncccc1CN1C[C@H]2CCN(C(C)C)C[C@H]2C1`: 8.32%.
For the molecule `c1ccc(N2CCOCC3(CCCN(c4nccs4)C3)C2)nc1` (centres undefined), the Percent Effect was 66%.
The same measure for `COc1cccc(-c2noc(-c3ccc(NCC(C)O)nc3)n2)c1OC` (centres undefined): 30.5%; for `O=C1CC(c2ccccc2)c2sc(C(=O)O)c(-c3ccccc3)c2N1` (centres undefined): -32%; for `NC(=O)c1cc(C2CC2)nc2ccc(F)cc12`: 87.8%.
As to `COc1ccc(CN2CC[C@@H]3CN(S(C)(=O)=O)CCO[C@@H]3C2)cc1`, the Percent Effect is -17.7%.
Under `Cn1cc(Br)c(C(=O)NCCCn2cc(Br)cn2)n1` stands 27.2%; under `Cc1noc([C@@H]2C[C@H]3OCC[C@H]3N(S(C)(=O)=O)C2)n1`, -22.1%.
In the case of `O=c1c(-c2ccnc(N3CCC[C@H]3CO)n2)cnc2sccn12`, the Percent Effect is 47.6%.
The same measure for `COc1ccc(-c2ccnc3nc(N4CCCCC4)[nH]c(=O)c23)cc1`: 75%; for `CCc1ccc(CN2C[C@H](OC)[C@H]3COC[C@H]32)o1`: -5.96%.
Under `CN1CCN(C(=O)c2cnc3c(cnn3C3CCCC3)c2)CC1` stands -58.3%; under `Cc1ccc2cc(CNCCCN3CCOCC3)c(=O)[nH]c2c1C`, 62.3%; under `Cc1ccc(N2CCO[C@H]3CN(Cc4ccc(F)cc4)C[C@H]32)nn1`, 4.79%.
The same measure for `O=C1[C@@H]2CN(c3ncc(Cl)cc3F)C[C@]2(C(=O)O)CN1CC1CC1`: 5.43%.
For the molecule `Cc1nnc([C@H]2C[C@H]3OCC[C@H]3N(S(=O)(=O)N(C)C)C2)o1`, the Percent Effect is -28.4%.
Under `O=C1CC(NCc2cnc(C3CCCCC3)nc2)CN1c1ccccc1` (centres undefined) stands -18%.
The same measure for `Cn1cc(C[C@H]2[C@H](N3CCOCC3)CCN2c2ncc(F)cn2)cn1`: 56%.
Under `CCN(CC)C(=O)CCNc1cncc(-n2nc(C)cc2C)n1` stands 10.2%.
For the molecule `c1cnc(NC[C@H]2OC[C@@H]3CCN(Cc4cccnc4)C[C@@H]32)nc1`, the Percent Effect amounted to -692%.
Under `Cc1cc(CN2CCN(CC3CC3)[C@@H]3CS(=O)(=O)C[C@@H]32)ccc1F` stands -14.2%; under `CC(C)c1cc(CN2CCC(CC(=O)O)CC2)no1`, 60.1%; under `COc1cccc(N2CCN(C(=O)C(C)Oc3ccccc3)CC2=O)c1` (centres undefined), -5.21%.
Under `CCc1nc2n(n1)CC(NCc1ncc(-c3ccccc3)o1)CC2` (centres undefined) stands 108%; under `COc1cc(/C=C/c2ncc(C(=O)O)s2)cc(OC)c1`, 19.6%.
Under `CCN1C[C@H]2CCN(C(=O)Nc3ccccc3C)CC[C@H]2S1(=O)=O` stands -46.2%; under `COCCS(=O)(=O)NCC(C)c1cccc(C)c1` (centres undefined), -20.8%.
As to `CCC(CNC(=O)COC)Oc1cccc(F)c1` (centres undefined), the Percent Effect stood at 60.4%.
Turning to `O=C([C@H]1COC[C@H]2CN(C3CCOCC3)C[C@H]21)N1CCCO1`, the Percent Effect is -30.7%.
Under `Cc1ncc(CN2CCCC2)c2cc(C(=O)c3ccc(Br)cc3)oc12` stands -4.91%.
The same measure for `CN1CCS(=O)(=O)[C@@H]2CCN(C(=O)CC(C)(C)C)CC[C@@H]21`: -26%; for `CCS(=O)(=O)N1C[C@H]2CC[C@@]3(N=C(C)N(CC(C)C)C3=O)[C@H]2C1`: -10.2%; for `O=C(c1ccc(-n2ccnc2)cc1)N1CCCC1`: -36.5%.
Turning to `O=C(CC1CC1)N1C[C@H]2CCN[C@H]2C1`, the Percent Effect was 1.79%.
